The list shows a part of the results. The source made the active and inactive calls. Rule as the data show it: active = z-score above about 6.3; inactive = the rest.
Assay: toxicity to mouse AML12 liver cells – imaging, DAPI nuclear morphology imaging, counter-screen for hepatic lipid droplet formation project (AID 463200);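 also: compound exposure lasted overnight at 37 °C before fixation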
Conditions: AML12 mouse hepatocytes, DAPI nuclear morphology cytotoxicity imaging; at 5 µM; active compounds read high; cells fed 100 µM oleate overnight
In the case of `COc1cccc(/C=C(/CC(=O)Nc2ccc(N3CCOCC3)cc2)c2nc3ccccc3s2)c1`, the z-score is reported as 0.0842 (inactive). In the case of `CCOC(=O)C1=C(CC)OC(N)=C(C#N)C1c1ccc(F)cc1F` (stereo unspecified), the z-score is reported as -0.275 (inactive). With `CCc1ccc(NC(=O)C(C)OC(=O)/C=C/c2cccc([N+](=O)[O-])c2)cc1` (stereo unspecified) the z-score was 1.35 (inactive). In the case of `CC(NC(=O)c1cccc2ccccc12)c1ccc2c(c1)CCCC2` (stereo unspecified), the z-score is reported as 8.48 (active). In the case of `COCCCNC(=O)CN1C(=O)CSc2ccc(S(=O)(=O)N3CCOCC3)cc21`, the z-score is reported as -0.296 (inactive). For `CCCc1ccc(-c2csc(NC(=O)Cc3cccs3)n2)cc1`, the z-score was -0.171 (inactive). For `COc1ccc(C(C(=O)NC(C)(C)C)N(Cc2ccc(F)cc2)C(=O)CCC(=O)Nc2cc(C)on2)cc1` (stereo unspecified), the z-score was -0.0925 (inactive). With `CC(C)(C)NC(=O)Cn1cnc2cc([N+](=O)[O-])ccc2c1=O` the z-score was -1.05 (inactive). For `CCOc1ccc(CCNC(=O)Nc2ccccc2)cc1OCC`, the z-score was -0.203 (inactive). For `CCOc1ccc(CCNC(=O)CCc2nnc3ccc(N4CCCC4)nn23)cc1OCC`, the z-score was -0.773 (inactive). With `COc1ccc(/C=C(\NC(=O)c2ccc(OCC(C)C)cc2)C(=O)OCc2ccco2)cc1` the z-score was -0.0226 (inactive). With `CCCN(CCC)c1nc2c(C)cccn2c(=O)c1/C=C1/SC(=S)N(Cc2ccco2)C1=O` the z-score was -0.326 (inactive). In the case of `Cn1c(=O)[nH]c(=O)c2c1nc(N1CCN(C(c3ccccc3)c3ccccc3)CC1)n2CCO`, the z-score is reported as 0.0379 (inactive). In the case of `O=C(CN1CCc2cc3c(cc2C1)OCCCO3)Nc1ccccc1`, the z-score is reported as 0.947 (inactive). With `Cc1c(C(=O)NCc2ccccc2)cnn1-c1ccccc1` the z-score was -0.784 (inactive). With `COc1cc(/C=N/NC(=O)Nc2ccccc2)ccc1OCCOc1ccccc1C` the z-score was 4.44 (inactive). For `Cc1cc(NC(=O)CSc2nc(C(C)C)nc3sc4c(c23)CCC(C)C4)no1` (stereo unspecified), the z-score was -0.355 (inactive). For `CN(C)c1ccc(Nc2c3c4c(cccc4n(C)c2=O)C(=O)c2ccccc2-3)cc1`, the z-score was 0.335 (inactive). For `Cc1ccc(N2C(=O)C(NC(=O)c3c(F)cccc3F)(C(F)(F)F)C3=C2CC(C)(C)CC3=O)cc1` (stereo unspecified), the z-score was -0.996 (inactive). With `CCCCN1C(=O)/C(=C/C=C2/C=Cc3ccccc3N2CC)SC1=S` the z-score was -0.15 (inactive). For `COc1ccc(OC)c(-c2csc(-c3cccs3)n2)c1`, the z-score was -0.885 (inactive). With `Cc1cc(C(=O)NC2CCCc3c2cnn3-c2cccc(C)c2C)c(C)o1` (stereo unspecified) the z-score was 0.206 (inactive). For `O=[N+]([O-])c1ccccc1N/N=C1\CCc2ccccc21`, the z-score was -0.00245 (inactive). For `CCCN(CCC)c1ccc(C(O)c2nnc(-c3ccccc3)o2)cc1` (stereo unspecified), the z-score was -0.662 (inactive). With `O=C1Nc2ccc(Br)cc2/C1=N/N=C/C1=C(N2CCOCC2)C(=C\c2ccccc2)/CC1` the z-score was -1.9 (inactive). With `COc1ccc(Cl)cc1NC(=O)CN(C)C(=O)CCCc1c[nH]c2ccccc12` the z-score was 0.989 (inactive).
